# Screening results from PubChem BioAssay.
# Most compounds without a hit are left out; they make up all but 2.5% or so of the library.
# CHT PAM = CHT positive allosteric modulators, primary screen, cell-based, membrane potential dye, choline EC20; B-score at 10 µM; High affinity choline transporter 1 (Homo sapiens), Q9GZV3; 310,000 tested, 0.49% active; CHT-expressing cells; hits give high values; LV-AA mutant CHT in HEK293 cells;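 active = initial fluorescence not abnormally high and integrated response B-score, plate-corrected, over 3 SD above library mean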
# PKA-R1A activ = activators of PKA-R1A holoenzyme, primary screen, biochemical, fluorescence polarization, Cy5-IP20, bovine R1A, mouse PKAc; activation, % at 11.4 µM; PKA-R1A dissociation; scaled: DMSO 0%, 113 µM cGMP 100%; 340,000 tested, 0.083% active; cAMP-dependent protein kinase type I-alpha regulatory subunit (Bos taurus) + …; AID 504707, 2011;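 active = percent activation above the mean of all tested compounds plus 3 SD, cut at about 19% in these data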;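 also: higher means more PKAc released from R1A so a rise in polarization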
# ANO1 activ = TMEM16A chloride channel activators or potentiators, primary screen, cell-based, HTS; B-score at 10 µM; HEK293 TMEM16A/YFP-H148Q/I152L, iodide quench fluorescence; hits give low values; Anoctamin-1 (Mus musculus), Q8BHY3; 340,000 tested, 0.3% active;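 active = fluorescence-ratio B-score plate-corrected deviation score at least 3 library SD below zero, with starting fluorescence score within 5 deviations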;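 also: channel opened by trigger with iodide after compound preincubation; score built on the fluorescence ratio of max minus min over baseline; more negative score means more quench and so TMEM16A activation or potentiation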
# TMEM16A inh = TMEM16A chloride channel inhibitors, primary screen, cell-based, HTS; HEK293 TMEM16A/YFP iodide influx fluorescence, ionomycin; normalized B-score (activity score, 25-100; higher = stronger inhibition) at 10 µM; 310,000 tested, 1.2% active; AID 588511, 2011;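 active = ratio plate-corrected score three or more library SD toward inhibition, starting fluorescence score within five deviations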;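 also: score derived from kinetic fluorescence span divided by baseline fluorescence per well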
# PKA-R2B activ = activators of PKA-R2B holoenzyme, primary screen, biochemical, fluorescence polarization, Cy5-IP20, human | cAMP-dependent protein kinase catalytic subunit beta (Homo sapiens) + cAMP-dependent … | PKA-R2B holoenzyme dissociation; R2B truncated from residue 108, S112A mutant; 0% DMSO only, 100% 113 µM cGMP | activation, % at 11.4 µM | 340,000 tested, 0.079% active | AID 504700, 2011;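 active = activation above a cutoff set at the mean over all compounds plus 3 SD, cut at about 18% in these data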;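 also: higher means more holoenzyme dissociation and a rise in polarization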
# CHT inh = inhibitors of human choline transporter CHT; AID 488975, 2010; CHT-expressing cells, membrane potential dye, choline response; hits give low values; B-score at 10 µM; 310,000 tested, 0.86% active; High affinity choline transporter 1 (Homo sapiens), Q9GZV3;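 active = B-score over 3 SD under the library average, and starting fluorescence ratio not unusually high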;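 also: choline stimulus applied at its EC90 after an EC20 pre-addition; B-score computed on integrated fluorescence ratio after choline addition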
# TMEM16A reconf = TMEM16A chloride channel inhibitors, confirmation, cell-based, re-confirmation; inhibition, % at 10 µM; HEK293 TMEM16A/YFP-H148Q, iodide quench fluorescence; ionomycin added to raise cell calcium; 2,300 tested, 39% active; shares compounds with TMEM16A inh;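 active = mean duplicate percent inhibition, scaled so buffer wells are 0 and the reference blocker 100, over three buffer SD above buffer mean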
# HEK293 Ca mobil = calcium mobilization in TMEM16A/YFP HEK293 cells, confirmation, counter-screen for TMEM16A inhibitor project; calcium response (% of ionomycin), % at 10 µM; AID 652231, 2013; shares compounds with TMEM16A inh; 2,300 tested, 2% active; Fluo4 calcium mobilization;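 active = duplicate-averaged calcium signal over 20% of the ionomycin maximum, relative to buffer baseline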;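 also: each well's signal is peak minus trough fluorescence divided by its pre-addition baseline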
# YFP-HEK293 quench = iodide YFP quench changes in parental YFP-HEK293, counter-screen for TMEM16A inhibitor project, cell-based; shares compounds with TMEM16A inh; ionomycin; YFP ratio F(max-min)/F0 at 10 µM; 2,300 tested, under 10 active;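 active = yellow fluorescent protein signal ratio exceeding the buffer control mean by over 5 SD of those controls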;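 also: ratio is mean of duplicate wells from kinetic YFP trace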
# ClC-1 rat inh = ClC-1 chloride channel inhibition, selectivity assay for TMEM16A inhibitor project, cell-based, voltage-dependent ClC-1 | shares compounds with TMEM16A inh | CHO ClC-1-YFP, iodide influx fluorescence quench; iodide control reads 0, buffer control 100 | ratio percent, % at 10 µM | 2,300 tested, under 10 active | AID 652236, 2013;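 active = duplicate-mean ratio percent above the mean of iodide-only control wells, which defines zero, plus 5 of their SD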;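 also: higher percent means stronger block of ClC-1 iodide influx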
# Hits are given with their value; . = inactive; / = no result given.
SMILES,CHT PAM,PKA-R1A activ,ANO1 activ,TMEM16A inh,PKA-R2B activ,CHT inh,TMEM16A reconf,HEK293 Ca mobil,YFP-HEK293 quench,ClC-1 rat inh
CCOc1cc(S(=O)(=O)NCCc2ccc(OC)c(OC)c2)c(OCC)cc1-n1cnnn1,.,.,.,25,.,.,.,.,.,.
Cc1cccc2cc3c(N)c(C(=O)Nc4ccc(N5CCOCC5)cc4)sc3nc12,.,.,.,.,.,.,.,.,.,.
Cc1sc(NC(=O)c2sc3nc4c(C)cccc4cc3c2N)c(C#N)c1C,.,.,.,.,.,.,/,/,/,/
COc1cc2c(=O)n(CCC(=O)NCC3CCCO3)c(=O)n(CC(=O)c3ccc(Cl)cc3)c2cc1OC (configuration not stated),.,.,.,.,.,.,/,/,/,/
O=C(Nc1cccnc1)c1ccc(Cl)c(S(=O)(=O)N2CCCCCC2)c1,.,.,.,25,.,.,30%,.,.,.
COc1cc2ncnc(Nc3ccc4c(c3)OCO4)c2cc1OC,.,.,.,.,.,.,.,.,.,.
CCCN(CCC)S(=O)(=O)c1ccc(C(=O)N2CCCc3ccccc32)cc1,.,.,.,100,.,.,.,.,.,.
CCOC(=O)c1cc(NC(=O)Nc2ccc(OC)c(OC)c2)c(C)nc1C,.,.,.,100,.,.,.,.,.,.
O=C(NNC(=O)c1cccc(S(=O)(=O)Nc2ccccc2F)c1)c1ccncc1,/,.,/,/,.,/,/,/,/,/
CCOc1ccc(S(=O)(=O)Nc2nc3ccccc3nc2Cl)cc1,.,.,.,.,.,.,/,/,/,/
COc1ccc(/C=C2\SC(=S)N(NS(=O)(=O)c3ccc(C)cc3)C2=O)c(OC)c1,.,.,.,25,.,.,23%,.,.,.
CNC(=O)c1ccc(NC(=O)CC2SC(N3CCCC3)=NC2=O)cc1 (configuration not stated),/,.,/,/,.,/,/,/,/,/
COc1ccccc1CNS(=O)(=O)CCNC(=O)c1ccccc1,.,.,.,.,.,.,/,/,/,/
Cc1ccccc1-c1nc(-c2ccc(NC(=O)c3cccs3)cc2)no1,.,.,.,.,.,.,.,.,.,.
O=C(CSC(=S)N1CCOCC1)Nc1ccc(S(=O)(=O)Nc2ncccn2)cc1,.,.,.,.,.,.,/,/,/,/
C=C1SC(Nc2c(C)cc(C)cc2C)=NC12CCCCC2,.,.,.,.,.,.,/,/,/,/
CC(C)(CC(=O)N1CCN(c2ccc(Cl)cc2)CC1)CC1=NS(=O)(=O)c2ccccc2N1,.,.,.,25,.,.,.,.,.,.
CN(C)S(=O)(=O)c1cccc(NC(=O)CSc2ncnc3ccccc23)c1,.,.,.,25,.,.,.,.,.,.
